# Screens as filed in PubChem.
# SKKanGAS inh: inhibitors of SKKanGAS S. pyogenes growth in kanamycin (SK-promoter or general growth effect) | inhibition, % at 7.5 µM | 1.3% of 300,000 active | BacTiter-Glo, 6 h | AID 1662;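 active = mean replicate score, as percent of positive control median, at least 50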;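 also: strain carries kanamycin resistance gene driven by streptokinase promoter and grows in 40 µg/ml kanamycin; loss of luminescence reflects streptokinase promoter inhibition or plain growth inhibition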
# Mdm2 MdmX PPI: disrupts the human Mdm2-MdmX interaction; O15151+Q00987; SaOS-2 split-luciferase Mdm2/MdmX complementation, luminescence; inhibition, % at 8 µM; 3% of 330,000 active;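 active = inhibition of at least 50% at 8 µM in the primary screen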
# Beta cell apopt: beta cell apoptosis inhibition; 0.8% of 300,000 active; protection from apoptosis, % (concentration not given with the values); INS-1E cytokine-induced death, ATP luminescence, 48 h; percent of positive-control rescue, neutral wells zero;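 active = Every replicate reaches about 75%, or at least half do and their mean reaches it too, limit read from the data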;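 also: higher means more ATP so stronger rescue from cytokine killing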
# NR3A LBD binder: NR3A (human) ligand-binding domain modulation | AID 1259313 | NR3A LBD differential scanning fluorimetry, Tm shift; 0% = protein alone, 100% = glycine-bound protein | 2.5% of 340,000 active | Tm shift relative to glycine control, % at 25 µM;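 active = melting temperature shift of at least 10% of the positive control shift, at one fixed dose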
# MPTP inh: inhibitors of mitochondrial permeability transition pore | AID 602449 | 1.4% of 360,000 active | isolated mouse mitochondria, Ca2+ swelling absorbance, 30 min | inhibition, % at 10 µM;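 active = inhibition of 50% or more, scaled per plate between neutral and stimulator controls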
# CSC inhib: blocks cancer stem cells. inhibition, % at 7.5 µM. 1.1% of 300,000 active. cancer stem cell-like cells viability, luminescence; in the data active = inhibition above about 75%; tested in HMLE shEcad cells
# Mdm2 MdmX conf: human Mdm2/MdmX binding inhibition, confirmed | AID 489028 | shares compounds with Mdm2 MdmX PPI | luminescent assay | inhibition, % at 8 µM | 55% of 10,000 active; in the data active = inhibition above about 40%
# Full FLuc ctr: inhibits full-length luciferase, flagging false Mdm2/MdmX hits; shares compounds with Mdm2 MdmX PPI; inhibition, % at 8 µM; 77% of 6,200 active; SaOS-2 full-length luciferase counterscreen, luminescence;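 active = mean inhibition at 8 µM reaching about 37%, which flags the compound as non-specific, limit read from the data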;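 also: p53-null SaOS-2 cells with luciferase driven by a doxycycline-inducible promoter; compound on cells about two nights before reading with doxycycline added after day one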
# Numbers stand for hits; 0 = inactive; - = no result given; + = active, no number. Shown are actives, neighbours in structure and some others; about 6.9% of the full set was active somewhere.
SMILES,SKKanGAS inh,Mdm2 MdmX PPI,Beta cell apopt,NR3A LBD binder,MPTP inh,CSC inhib,Mdm2 MdmX conf,Full FLuc ctr
O=C(NNC(=S)Nc1ccc(Cl)c(Cl)c1)c1ccccn1,102,79,78,0,0,109,84,48
Cc1cccc(C(O)c2ncc(-c3ccc4ccccc4c3)[nH]2)c1C (centres undefined),-,-,-,-,0,-,-,-
C=CCNc1ncnc2c1ncn2C1OC(CO)C(O)C1O (centres undefined),0,56.0,0,0,0,77.3,0,-
O=C1C=C(c2ccc3ncccc3c2)C[C@@H](c2ccc(F)cc2)C1,-,0,0,0,0,0,-,-
CCN1CCN(Cc2ccc(NC(=O)c3cc(NC(=O)c4cc5cccc(OC)c5o4)cc(OC)c3)cc2C(F)(F)F)CC1,0,98,0,0,0,-,0,-
CCN(c1ccccc1)S(=O)(=O)c1ccc2c(c1)N(C(C)=O)CCO2,0,0,0,0,0,0,-,-
COc1cccc(/C=N\NC(=O)c2ccc(Cn3cc(Br)c([N+](=O)[O-])n3)o2)c1O,0,59,96,0,0,0,74,43
COc1ccc(-c2nc(N/N=C(\C)c3ccc(O)cc3)c3ccccc3n2)cc1,0,86,0,13,0,0,0,-
COc1ccc(S(=O)(=O)N2CCCC2CNC(=O)C(=O)NCCc2ccccc2)cc1 (centres undefined),0,59.8,0,0,0,0,66.7,63.9
NC(=S)c1c(Cl)cc(C(F)(F)F)cc1Cl,0,0,0,0,0,0,-,-
Cc1ccc(NC(=O)CN2C(=O)CC(C)S(=O)(=O)c3ccccc32)cc1 (centres undefined),0,0,0,0,0,0,-,-
N#CCC(=O)N/N=C/c1cn(Cc2ccc(Cl)c(Cl)c2)c2ccccc12,0,73,-,31,0,0,47,53
CCNC(=S)N1CCN(CC)CC1,0,0,0,0,0,0,-,-
COc1cc(NC(=O)c2nccnc2N)cc(C(=O)Nc2cccc(C(F)(F)F)c2)c1,0,0,0,0,0,0,-,-
O=[N+]([O-])c1cccc(/C=N/Nc2cc(Cl)nc(-c3ccccc3)n2)c1,0,66.3,0,28.0,0,0,0,-
CC(C)(C)c1ccc(/C=N/NC(=O)Cc2c[nH]c3ccccc23)cc1,0,54.7,0,0,0,0,0,-
O=C(NC1CCCCC1)C(c1cccnc1)N(C(=O)CCl)c1cccc(Cl)c1 (centres undefined),0,100,0,0,0,0,100,53
COc1ccccc1/C=C1\SC(=S)N(CC(=O)Nc2nnc(C)s2)C1=O,0,94,98,-,-,96,0,-
CN1CCN(C(c2ccc(C(F)(F)F)cc2)c2ccc3cccnc3c2O)CC1 (centres undefined),87,74,81,0,-,98,73,0
CCCC[C@@H]1CCCO[C@@](C(=O)NCc2ccc(C)o2)(C(F)(F)F)C1,0,0,0,0,0,0,-,-
O=C(NC(=S)N1CCCCC1)c1csc([N+](=O)[O-])c1,0,0,0,0,0,0,-,-
COc1c2c(cc3oc(=O)c4c5ccc(O)cc5oc4c13)OC(C)(C)CC2,0,81.4,0,0,0,0,62.6,+
COc1ccc(C(=O)C(CCCCC(CN(C)C)C(=O)c2ccc(OC)cc2)CN(C)C)cc1 (centres undefined),0,86,0,0,0,0,59,0
COc1ccc(C(=O)NC(=S)Nc2ccc3oc(=O)ccc3c2)cc1,0,73.3,0,0,0,-,0,84.1
CCN1CCN(Cc2ccc(NC(=O)c3cc(NC(=O)c4ccno4)cc(OC)c3)cc2C(F)(F)F)CC1,0,55,0,0,0,0,0,61
SMILES,SKKanGAS inh,Mdm2 MdmX PPI,Beta cell apopt,NR3A LBD binder,MPTP inh,CSC inhib,Mdm2 MdmX conf,Full FLuc ctr
COc1ccc(Sc2nnc(Cc3ccccc3)c3ccccc23)cc1,0,71.5,0,0,0,0,47.5,87.7
Cc1ccc(OCC(=O)Nc2nnc(S(=O)(=O)N3CCC(C)CC3)s2)cc1,0,0,0,0,0,0,-,-
Cn1ncc2c(O/N=C(\N)c3ccc(C(F)(F)F)cc3)ncnc21,0,98,0,0,0,0,46,0
Cc1cccc(NC(=O)c2ccc(C3SCC(=O)N3CCc3ccccc3)cc2)c1 (centres undefined),0,53.8,0,0,0,0,0,-
CC1(Oc2ccc(CC#N)cc2)CCN(Cc2ccccc2OC(F)F)C1 (centres undefined),-,-,-,-,0,-,-,-
NS(=O)(=O)c1ccc(NC(=S)NC2CCCCC2)cc1,0,0,0,0,0,-,-,-
O=C(CN1CCN(Cc2ccccc2)CC1)Nc1ccc([N+](=O)[O-])cc1C(=O)Nc1ccccc1F,0,54,0,0,0,0,0,-
COc1ccc(S(=O)(=O)N2CC(C)N(C(=O)N(C)C)C2C(C)C)cc1 (centres undefined),0,0,-,0,0,0,-,-
COc1ccc(S(=O)(=O)Nc2ccccc2OC)cc1NC(=O)c1cc2ccccc2oc1=O,0,72.6,0,0,0,0,0,-
COCCNC(=O)C1CCCN(C(=O)c2cc(-c3cccs3)oc2C)CC1 (centres undefined),-,-,-,-,0,-,-,-
Brc1ccc2[nH]c3c(N4CCc5ccccc5C4)ncnc3c2c1,86,69,0,0,-,80,0,-
Fc1ccc(NC(=S)N2CCn3cccc3C2c2cccnc2)cc1 (centres undefined),0,0,0,0,0,0,-,-
CNC(=S)Nc1cc(C(F)(F)F)ccc1Cl,0,0,0,0,0,0,-,-
Cc1ccc(S(=O)(=O)N(CC(=O)Nc2ccccc2C(=O)O)c2ccc(Cl)cc2)cc1,0,0,0,0,0,0,-,-
O=c1c2cc3ccccc3n2cnn1Cc1ccccc1F,0,53.7,0,0,0,0,40.6,84.1
CC(=O)N1N=C(c2ccco2)CC1c1ccco1 (centres undefined),0,0,0,0,0,0,-,-
O=C(CN1CCCC1)Nc1ccc(-c2nc3cc(NC(=O)CN4CCCC4)ccc3o2)cc1,0,92.3,0,0,0,0,64.1,52.2
COc1cc(OC)c(NC(=O)N2CCOCC2)cc1Cl,0,0,0,0,0,0,-,-
Cc1cc(Cl)c(OCCOCCN2CCN(C)CC2)c(Br)c1,0,0,0,0,0,0,-,-
CC(Nc1nc(N2CCCCC2)nc2ccccc12)c1ccccc1 (centres undefined),0,54,0,0,0,-,47,73
O=S(=O)(c1ccc(NC(=S)N/N=C/c2ccc(Oc3ccccc3)cc2)cc1)N1CCOCC1,0,64,0,0,0,0,0,85
O=C(O)c1cccc(Nc2ccc([N+](=O)[O-])cn2)c1,0,0,-,0,0,0,-,-
COc1cc(/C=C/C(=O)N2CCN(C(=O)/C=C/c3cc(OC)c(OC)c(OC)c3)CC2)cc(OC)c1OC,0,64.3,0,0,0,0,0,-
Cc1csc(CNc2ncnc3ccc(-c4ccoc4)cc23)c1,-,76,0,0,0,0,74,54
